Target: C12orf42
Assay: pooled miR-30 sensor sort-seq; sequence = guide strand
Settings: shRNA
Further: reference of the scale not given here.

Q: With TGTGCTTACAGAACACCTGGGG as the sequence, how does the sensor-assay potency score (higher = more potent) read?
A: 0.85

Q: How did the sensor-assay potency score (higher = more potent) turn out when TCTGCTTTGGATGTCGTCGGGG was run?
A: -0.507

Q: How did the sensor-assay potency score (higher = more potent) turn out when TGATTAATGAATCTGGAGCAGG was run?
A: -0.678

Q: With TCGAGCTCTGTGTTACTCGGGC as the sequence, how does the sensor-assay potency score (higher = more potent) read?
A: -0.424

Q: For TAGGTCTTGTGTGTCTACTGAT, which sensor-assay potency score (higher = more potent) is on record?
A: -0.227

Q: TTAGGTCTTGTGTGTCTACTGA was tested. Which sensor-assay potency score (higher = more potent) did it give?
A: 0.176

Q: Which sensor-assay potency score (higher = more potent) does the source give for TCTTGTGTGTCTACTGATGTGT here?
A: 0.434

Q: TTCATAACAAGGGATGTGCTTT was tested. Which sensor-assay potency score (higher = more potent) did it give?
A: -0.454

Q: Which sensor-assay potency score (higher = more potent) does the source give for TTTATTAACCTCTTGGAGGGGA here?
A: 0.548

Q: How did the sensor-assay potency score (higher = more potent) turn out when TTCATGTGATTAATGAATCTGG was run?
A: 0.286

Target: C13orf33
Assay: as above
Settings: shRNA

Q: TAACTTTCTCCAATCACTGAGG was tested. Which sensor-assay potency score (higher = more potent) did it give?
A: -0.682

Q: Which sensor-assay potency score (higher = more potent) does the source give for TTACACTGAACTTTCGGTCAGA here?
A: 0.151

Q: TAATAAAGAACAACATTGGTTT was tested. Which sensor-assay potency score (higher = more potent) did it give?
A: -0.342

Q: With TCTATCTGTCTTCTTATCTTGG as the sequence, how does the sensor-assay potency score (higher = more potent) read?
A: -0.385

Q: For TAACTTAATCGTCTCCTTCTTT, which sensor-assay potency score (higher = more potent) is on record?
A: -0.331

Source: the OligoGym collection
